Source: ChEMBL document CHEMBL3988442, “University of Dundee, Small-Polar-MMV Screening Library” (2021)
For some of these results: Entries with a potency or affinity are not part of this list.

Legend:
Set-up in all cases: scale not given: direction of the effect not stated beside the values
[1] = biological target: Protein translocase subunit SecA (Escherichia coli (strain K12)) (UniProt P10408); test: Assay to Identify E. coli SecA ATPase Inhibitors; format: functional; details: 30 µM
[2] = biological target: T1, Ubiquitin-activating enzyme e1, putative (Leishmania donovani (strain BPK282A1)) (UniProt E9BSI1); test: Leishmania donovani Ubiquitin Activating Enzyme (LdE1); format: functional; details: 30 µM
T1 sequence (whole entry): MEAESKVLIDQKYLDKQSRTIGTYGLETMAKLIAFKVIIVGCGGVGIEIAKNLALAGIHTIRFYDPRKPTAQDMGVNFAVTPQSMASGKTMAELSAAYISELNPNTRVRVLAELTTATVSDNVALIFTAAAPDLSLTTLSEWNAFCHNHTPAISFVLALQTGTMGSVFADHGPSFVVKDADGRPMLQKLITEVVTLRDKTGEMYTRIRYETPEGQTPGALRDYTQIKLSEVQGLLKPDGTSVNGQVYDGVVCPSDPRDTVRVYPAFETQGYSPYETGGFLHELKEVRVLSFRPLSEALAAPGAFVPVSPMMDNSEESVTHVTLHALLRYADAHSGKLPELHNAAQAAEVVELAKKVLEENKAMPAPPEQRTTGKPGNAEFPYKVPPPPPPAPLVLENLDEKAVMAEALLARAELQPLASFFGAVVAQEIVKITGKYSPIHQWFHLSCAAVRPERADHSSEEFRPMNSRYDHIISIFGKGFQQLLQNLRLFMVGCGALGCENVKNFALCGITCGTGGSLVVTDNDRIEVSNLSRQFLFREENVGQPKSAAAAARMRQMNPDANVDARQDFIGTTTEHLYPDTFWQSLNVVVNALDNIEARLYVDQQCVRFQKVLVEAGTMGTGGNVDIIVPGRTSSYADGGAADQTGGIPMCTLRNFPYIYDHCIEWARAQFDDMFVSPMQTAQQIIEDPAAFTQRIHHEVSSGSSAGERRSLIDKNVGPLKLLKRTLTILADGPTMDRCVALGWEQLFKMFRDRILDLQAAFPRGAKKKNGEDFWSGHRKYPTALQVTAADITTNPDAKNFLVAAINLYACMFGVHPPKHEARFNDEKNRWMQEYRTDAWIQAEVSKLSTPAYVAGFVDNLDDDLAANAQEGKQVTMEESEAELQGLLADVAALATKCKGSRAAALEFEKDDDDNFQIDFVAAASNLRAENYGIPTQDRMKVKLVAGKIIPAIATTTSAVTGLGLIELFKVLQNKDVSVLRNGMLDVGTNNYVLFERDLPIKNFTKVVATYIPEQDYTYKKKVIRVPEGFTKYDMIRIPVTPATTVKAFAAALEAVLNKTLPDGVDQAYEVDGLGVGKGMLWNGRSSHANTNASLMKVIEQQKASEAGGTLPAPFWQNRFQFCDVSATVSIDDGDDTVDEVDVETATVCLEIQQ

[3] = biological target: AMP-activated protein kinase, AMPK (Homo sapiens) (UniProt P54646+O43741+P54619+Q9UGJ0+Q9Y478+Q13131+Q9UGI9); test: AMP-dependent Kinase enzyme assay. An in vitro enzyme assay that detects ADP turnover that is directly proportional to AMPK activity. This uses naive AMPK that is activated during the assay with MK-8722; format: functional; details: 30 µM
[4] = biological target: Sialic acid-binding Ig-like lectin 9 (Homo sapiens) (UniProt Q9Y336); test: Hs-Siglec9 ALPHAscreen SOP 20170721; details: 10 µM
Trypanosoma cruzi = test: Trypanosoma cruzi phosphomannomutase and mannose-1-phosphate guanylyltransferase assay; format: functional; details: 10 µM
[5] = biological target: T2, Arginase-2, mitochondrial (Homo sapiens) (UniProt P78540); test: in vitro enzyme assay to detect the production of urea directly proportional to the activity of Arginase II; format: functional; details: 33.3 µM; also: in the data most compounds retested in dose-response had high values
T2 sequence (whole entry): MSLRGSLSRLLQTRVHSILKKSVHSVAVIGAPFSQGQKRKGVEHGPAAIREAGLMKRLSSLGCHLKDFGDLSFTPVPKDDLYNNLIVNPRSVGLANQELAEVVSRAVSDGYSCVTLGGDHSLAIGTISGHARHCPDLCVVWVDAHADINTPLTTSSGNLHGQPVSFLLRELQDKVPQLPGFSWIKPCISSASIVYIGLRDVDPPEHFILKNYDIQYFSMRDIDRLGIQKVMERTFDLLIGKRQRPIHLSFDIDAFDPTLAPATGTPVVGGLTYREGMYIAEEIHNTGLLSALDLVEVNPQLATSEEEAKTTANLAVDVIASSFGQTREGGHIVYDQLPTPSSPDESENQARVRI

[6] = biological target: T3, Proteasome subunit beta (Trypanosoma cruzi) (UniProt O96673); test: Trypanosoma cruzi proteasome chymotrypsin-like activity (TcProtChymo) assay.; also: in the data most compounds retested in dose-response had high values; format: functional; details: 9.37 µM
T3 sequence (whole entry): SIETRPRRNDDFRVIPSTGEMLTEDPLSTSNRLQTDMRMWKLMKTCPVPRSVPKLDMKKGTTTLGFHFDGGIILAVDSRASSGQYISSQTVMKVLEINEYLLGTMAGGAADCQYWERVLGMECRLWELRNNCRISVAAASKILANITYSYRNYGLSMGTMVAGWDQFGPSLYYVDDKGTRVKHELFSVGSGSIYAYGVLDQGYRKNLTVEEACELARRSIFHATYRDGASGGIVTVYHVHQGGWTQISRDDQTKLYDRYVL

Homo sapiens = species: Homo sapiens; test: To identify inhibition of the IFN signalling (Jak-Stat) pathway via expression of an eGFP reporter gene under the control of an IFN-stimulated response element (ISRE) containing MxA promoter.; format: functional; details: 30 µM
[7] = biological target: T4, Tyrosyl-tRNA synthetase, putative (Trypanosoma cruzi (strain CL Brener)) (UniProt Q4DSP6); test: Trypanosoma cruzi tyrosyl tRNA synthetase (TcYRS) _High Tyrosine SOP; format: functional; details: 30 µM; also: in the data most compounds retested in dose-response had high values
T4 sequence (whole entry): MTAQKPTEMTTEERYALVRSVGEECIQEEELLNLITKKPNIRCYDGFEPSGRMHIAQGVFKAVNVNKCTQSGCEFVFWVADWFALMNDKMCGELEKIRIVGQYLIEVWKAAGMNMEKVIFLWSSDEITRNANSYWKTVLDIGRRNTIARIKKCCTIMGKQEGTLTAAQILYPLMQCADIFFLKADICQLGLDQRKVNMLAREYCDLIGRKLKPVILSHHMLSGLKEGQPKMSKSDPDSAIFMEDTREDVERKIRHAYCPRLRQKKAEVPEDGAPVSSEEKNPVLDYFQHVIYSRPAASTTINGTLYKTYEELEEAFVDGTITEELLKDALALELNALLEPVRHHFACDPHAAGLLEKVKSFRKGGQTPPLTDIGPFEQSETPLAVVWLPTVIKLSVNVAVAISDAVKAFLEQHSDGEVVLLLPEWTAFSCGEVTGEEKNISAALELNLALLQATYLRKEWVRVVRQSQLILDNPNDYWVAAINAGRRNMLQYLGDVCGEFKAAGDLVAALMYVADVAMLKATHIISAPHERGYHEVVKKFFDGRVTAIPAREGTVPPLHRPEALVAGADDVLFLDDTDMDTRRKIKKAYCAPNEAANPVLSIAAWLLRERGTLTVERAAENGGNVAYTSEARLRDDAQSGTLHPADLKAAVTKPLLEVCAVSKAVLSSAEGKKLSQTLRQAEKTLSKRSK

[8] = biological target: T4, Tyrosyl-tRNA synthetase, putative (Trypanosoma cruzi (strain CL Brener)); test: Trypanosoma cruzi tyrosyl tRNA synthetase (TcYRS) SOP; format: functional; details: 30 µM
[9] = biological target: Chromo domain-containing protein 1 (Saccharomyces cerevisiae (strain ATCC 204508 / S288c) (Baker's yeast)) (UniProt P32657); test: ScCHD-1 Enzyme Inhibition Assay; format: functional; details: 30 µM; also: in the data most compounds retested in dose-response had high values
Chain of Chromo domain-containing protein 1 (Saccharomyces cerevisiae (strain ATCC 204508 / S288c) (Baker's yeast)) (P32657 whole entry, the tested form may be a part): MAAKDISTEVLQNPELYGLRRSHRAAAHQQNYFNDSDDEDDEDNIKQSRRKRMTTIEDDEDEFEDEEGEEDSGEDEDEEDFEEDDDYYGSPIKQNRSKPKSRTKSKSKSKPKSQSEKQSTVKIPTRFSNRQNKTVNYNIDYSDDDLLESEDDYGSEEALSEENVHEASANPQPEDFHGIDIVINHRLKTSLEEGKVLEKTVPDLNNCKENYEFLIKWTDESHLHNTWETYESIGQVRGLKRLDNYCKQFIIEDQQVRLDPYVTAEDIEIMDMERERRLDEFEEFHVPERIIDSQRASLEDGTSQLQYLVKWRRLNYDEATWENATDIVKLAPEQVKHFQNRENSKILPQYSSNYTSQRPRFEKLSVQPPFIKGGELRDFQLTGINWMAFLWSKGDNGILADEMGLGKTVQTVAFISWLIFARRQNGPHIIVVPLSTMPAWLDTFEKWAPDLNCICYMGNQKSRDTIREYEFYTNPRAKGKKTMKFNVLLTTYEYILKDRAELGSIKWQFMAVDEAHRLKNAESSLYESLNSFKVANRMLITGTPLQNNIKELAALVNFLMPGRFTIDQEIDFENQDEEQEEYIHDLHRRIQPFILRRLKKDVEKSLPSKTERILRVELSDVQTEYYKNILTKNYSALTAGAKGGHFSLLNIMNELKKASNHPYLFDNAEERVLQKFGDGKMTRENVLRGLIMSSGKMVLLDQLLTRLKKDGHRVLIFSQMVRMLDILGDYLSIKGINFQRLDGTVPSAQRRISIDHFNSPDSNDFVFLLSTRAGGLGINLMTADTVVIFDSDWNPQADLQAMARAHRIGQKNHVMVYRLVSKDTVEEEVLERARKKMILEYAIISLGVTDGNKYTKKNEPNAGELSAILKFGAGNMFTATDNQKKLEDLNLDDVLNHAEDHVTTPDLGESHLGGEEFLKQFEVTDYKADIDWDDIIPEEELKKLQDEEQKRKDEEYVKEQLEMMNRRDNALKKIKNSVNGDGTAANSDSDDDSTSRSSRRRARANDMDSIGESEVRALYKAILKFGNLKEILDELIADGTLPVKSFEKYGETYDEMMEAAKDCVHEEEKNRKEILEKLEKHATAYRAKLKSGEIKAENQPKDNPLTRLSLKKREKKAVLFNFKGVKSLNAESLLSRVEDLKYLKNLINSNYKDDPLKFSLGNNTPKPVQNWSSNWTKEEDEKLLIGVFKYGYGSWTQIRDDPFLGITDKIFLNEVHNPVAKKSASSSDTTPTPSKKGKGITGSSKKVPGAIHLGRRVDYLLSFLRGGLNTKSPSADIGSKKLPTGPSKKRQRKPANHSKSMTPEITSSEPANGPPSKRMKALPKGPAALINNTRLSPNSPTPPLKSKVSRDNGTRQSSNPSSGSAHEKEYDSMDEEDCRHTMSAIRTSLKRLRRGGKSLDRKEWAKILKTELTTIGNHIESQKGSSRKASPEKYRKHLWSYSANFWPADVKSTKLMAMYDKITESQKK

Chain of Protein translocase subunit SecA (Escherichia coli (strain K12)) (P10408 whole entry): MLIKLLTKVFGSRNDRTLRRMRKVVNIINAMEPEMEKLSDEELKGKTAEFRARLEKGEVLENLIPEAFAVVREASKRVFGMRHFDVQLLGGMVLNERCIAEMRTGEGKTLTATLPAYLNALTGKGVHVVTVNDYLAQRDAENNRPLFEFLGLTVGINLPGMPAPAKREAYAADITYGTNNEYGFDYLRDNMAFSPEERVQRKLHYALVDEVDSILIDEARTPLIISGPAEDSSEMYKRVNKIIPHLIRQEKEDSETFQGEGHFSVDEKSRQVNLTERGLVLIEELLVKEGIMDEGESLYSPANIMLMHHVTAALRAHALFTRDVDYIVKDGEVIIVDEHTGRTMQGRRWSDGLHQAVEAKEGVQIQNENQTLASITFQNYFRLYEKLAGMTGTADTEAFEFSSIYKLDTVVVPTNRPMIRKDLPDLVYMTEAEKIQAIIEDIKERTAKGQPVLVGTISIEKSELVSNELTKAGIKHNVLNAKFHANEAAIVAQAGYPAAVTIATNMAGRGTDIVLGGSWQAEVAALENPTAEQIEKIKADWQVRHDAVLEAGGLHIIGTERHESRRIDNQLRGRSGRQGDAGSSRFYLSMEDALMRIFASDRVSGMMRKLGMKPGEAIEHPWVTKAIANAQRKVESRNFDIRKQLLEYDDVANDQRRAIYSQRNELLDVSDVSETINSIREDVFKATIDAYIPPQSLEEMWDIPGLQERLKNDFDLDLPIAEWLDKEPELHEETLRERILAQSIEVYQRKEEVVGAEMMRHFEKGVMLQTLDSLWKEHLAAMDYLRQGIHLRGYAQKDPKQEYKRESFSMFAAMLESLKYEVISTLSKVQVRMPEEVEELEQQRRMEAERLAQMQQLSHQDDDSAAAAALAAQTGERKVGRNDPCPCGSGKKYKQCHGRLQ
Chain of Sialic acid-binding Ig-like lectin 9 (Homo sapiens) (Q9Y336 whole entry): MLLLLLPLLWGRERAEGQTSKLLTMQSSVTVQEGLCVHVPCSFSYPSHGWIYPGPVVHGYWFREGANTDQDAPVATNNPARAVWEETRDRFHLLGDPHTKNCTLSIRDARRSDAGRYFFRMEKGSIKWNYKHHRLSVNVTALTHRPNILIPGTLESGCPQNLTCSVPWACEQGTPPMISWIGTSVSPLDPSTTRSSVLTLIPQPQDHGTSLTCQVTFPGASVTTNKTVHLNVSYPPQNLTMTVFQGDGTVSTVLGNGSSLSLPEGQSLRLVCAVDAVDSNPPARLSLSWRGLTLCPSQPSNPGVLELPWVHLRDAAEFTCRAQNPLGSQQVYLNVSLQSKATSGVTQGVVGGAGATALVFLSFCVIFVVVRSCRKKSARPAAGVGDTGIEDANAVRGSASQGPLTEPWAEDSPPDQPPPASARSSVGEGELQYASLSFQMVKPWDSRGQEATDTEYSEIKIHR

Structure (SMILES)	Percent Effect [1]	Percent Effect [2]	Percent Effect [3]	Percent Effect [4]	Percent Effect (Trypanosoma cruzi)	Percent Effect [5]	Percent Effect [6]	Percent Effect (Homo sapiens)	Percent Effect [7]	Percent Effect [8]	Percent Effect [9]
Cc1cnn(CC2CCCCN2C(=O)c2cc(C(N)=O)cs2)c1 (stereo not drawn)	-8.81%	1.27%	1.77%	-2.33%	0.308%	-2.37%	8.4%	17.1%	-1.04%	-5.06%	-0.902%
Cc1cc(C(=O)N2CCc3nnc(N)cc3C2)c(C)n1C1CC1	-4.88%	8.86%	-10.1%	0.435%	-1.95%	-3.23%	20.1%	2.81%	7.29%	17.7%	-16.9%
CCCN1CCN(C(=O)c2cnccn2)[C@H]2CS(=O)(=O)C[C@H]21	-2.77%	2.7%	-5.74%	30.7%	3.86%	2.38%	2.93%	6.26%	4.76%	12.2%	-5.99%
O=C(CSc1ncccn1)N1C[C@H]2CC[C@@H]1CN(Cc1ccncc1)C2	-4.87%	11%	-5.51%	21%	6.46%	8.64%	12.9%	-3.77%	5.38%	7.5%	-3.96%
CC(C(=O)NCc1ccnc(N2CCCC2)c1)n1cncn1 (stereo not drawn)	-3.9%	15.8%	-4.58%	-5.93%	-5.45%	3.45%	7.18%	26.8%	3.43%	0%	-11.3%
COc1ccc(C2CCCN2C(=O)c2csc(NC(C)=O)n2)cc1 (stereo not drawn)	-5.5%	18.2%	41.8%	-5.49%	-3.37%	2.85%	4.56%	17.3%	6.8%	12.2%	-8.21%
CCn1ncnc1C(NC(=O)CC1CCN(C(C)C)CC1)C1CC1 (stereo not drawn)	-12.1%	-2.7%	-3.06%	-6.3%	-6.16%	-1.74%	3.18%	-5.64%	-2.15%	1.24%	-3.37%
Cc1nn(C)c(C)c1C(C)NC(=O)Nc1cccnc1N1CCCC1 (stereo not drawn)	-1.26%	2.7%	-19.3%	6.12%	-3.3%	0%	0.18%	15%	-0.493%	3.7%	-0.951%
